Test systems include NCI-H23 lung; NCI-H226 lung; NCI-H322M lung; HOP-62 NSCLC; NCI-H460 lung; NCI-H522 lung; A549/ATCC NSCLC; 786-0 renal; COLO 205 colon; DU-145 prostate.
Holding throughout (assay): NCI-60 one-dose screen, 48 h (100 = growth as untreated, 0 = no growth, -100 = all killed)
Details in all cases: 10 µM

This is part of a sample that, as a whole, favours compounds with a hit. Of some 83,000 tested, about 20% had one in any assay.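 A percent growth of 40 corresponds to 60% growth inhibition; 0 means no net growth; -100 means all cells died. Active threshold: below 10.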 A number with no mark means an inactive call. The source made the active and inactive calls.

As for `CC(=O)[C@H]1CC[C@H]2[C@@H]3CCC4=CC(=O)C=C[C@]4(C)[C@H]3CC[C@]12C`, the growth was 90% with NCI-H23 lung; 88.4% in the experiment on NCI-H226 lung; 97% in the experiment on NCI-H322M lung; 100% in the experiment on HOP-62 NSCLC; 96.1% with NCI-H460 lung; 81.4% in the experiment with NCI-H522 lung. The growth in the experiment with A549/ATCC NSCLC is 94.4%; with 786-0 renal, 99.8%; with COLO 205 colon, 119%; with DU-145 prostate, 108%.
With `CCOC(=O)CNC(=O)CCCCSc1ncnc2nc[nH]c12`, the growth with NCI-H23 lung is 113%; in the experiment on NCI-H226 lung, 94.5%; in the experiment on NCI-H322M lung, 173%; in the experiment on HOP-62 NSCLC, 96.2%; with NCI-H460 lung, 97%; with NCI-H522 lung it was 102%. Further, the growth with A549/ATCC NSCLC is 109%; in the experiment with 786-0 renal it was 97.9%; with COLO 205 colon, 111%; in the experiment on DU-145 prostate, 113%.
Consider `c1ccc(CP(Cc2ccccc2)c2ccccc2)cc1`, for which the growth in the experiment with NCI-H23 lung is 97.9%; in the experiment on NCI-H226 lung, 105%; with NCI-H322M lung, 87.3%; with HOP-62 NSCLC, 99.4%; in the experiment with NCI-H460 lung, 112%; in the experiment with NCI-H522 lung, 83.1%. Moreover, the growth with A549/ATCC NSCLC is 97%; in the experiment on 786-0 renal, 93.5%; with COLO 205 colon, 106%; with DU-145 prostate, 113%.
Regarding `CCCCCCN(CCCCCC)CC(O)c1ccc2c3c(cccc13)CC2` (stereo not given), the growth was 30.5% in the experiment with NCI-H23 lung; 69.9% in the experiment on NCI-H226 lung; 65.9% in the experiment on NCI-H322M lung; 85.2% in the experiment on HOP-62 NSCLC; 42.6% in the experiment on NCI-H460 lung; 30.1% in the experiment on NCI-H522 lung. Moreover, the growth is 64.1% in the experiment on A549/ATCC NSCLC, 43.1% with 786-0 renal, 64.1% with COLO 205 colon and 76.4% with DU-145 prostate.
Consider `O=C1OCC2=C1C(c1cccc(Cl)c1)c1cc3c(cc1N2CCO)OCCO3` (stereo not given), for which the growth with NCI-H23 lung is 19.6%; with NCI-H226 lung, -5.85% (active); in the experiment with NCI-H322M lung it was 35.3%; in the experiment on HOP-62 NSCLC, 26.7%; in the experiment with NCI-H460 lung, 0.852% (active); in the experiment on NCI-H522 lung, -22.4% (active). The growth was 13.8% with A549/ATCC NSCLC, 23.7% with 786-0 renal, -26.9% (active) with COLO 205 colon and -35.6% (active) with DU-145 prostate.
For `O=C(C[n+]1ccccc1)c1ccc2ccccc2c1`, the growth in the experiment with NCI-H23 lung was 88.1%; with NCI-H226 lung, 96.4%; with NCI-H322M lung, 95.2%; with HOP-62 NSCLC, 89.1%; in the experiment with NCI-H460 lung it was 104%; in the experiment with NCI-H522 lung, 103%. Moreover, the growth in the experiment on A549/ATCC NSCLC was 96.7%; in the experiment on 786-0 renal, 87.6%; in the experiment with COLO 205 colon, 102%; in the experiment on DU-145 prostate, 87.9%.
Regarding `COc1ccc(Nc2ccnc(NCCNc3ccnc4cc(Cl)ccc34)n2)cc1`, the growth was 48.8% with NCI-H23 lung; 49.7% in the experiment on NCI-H226 lung; 64.7% with NCI-H322M lung; 74.6% with HOP-62 NSCLC; 47.4% in the experiment with NCI-H460 lung; 43.9% in the experiment with NCI-H522 lung. Further, the growth with A549/ATCC NSCLC was 47%; in the experiment with 786-0 renal, 59.4%; in the experiment on COLO 205 colon, 38.8%; with DU-145 prostate, 61.4%.
With `COC(=O)C1(C)Cc2cc(OC(C)=O)c(OC(C)=O)cc2N1` (stereo not given), the growth is 91.5% with NCI-H23 lung; 113% in the experiment on NCI-H226 lung; 116% in the experiment with NCI-H322M lung; 117% in the experiment on HOP-62 NSCLC; 107% in the experiment with NCI-H460 lung; -55.8% (active) in the experiment with NCI-H522 lung. For the same molecule, the growth in the experiment with A549/ATCC NSCLC is 31.6%; in the experiment with 786-0 renal, 103%; in the experiment with COLO 205 colon, 53.7%; in the experiment on DU-145 prostate, 104%.
In the case of `CN(C)CCOc1nc2ccccc2c2c1-c1ccc(Cl)cc1C2=O`, the growth is -43.9% (active) in the experiment on NCI-H23 lung; 3.47% (active) in the experiment with NCI-H226 lung; -34% (active) with NCI-H322M lung; -20.4% (active) in the experiment on HOP-62 NSCLC; -20.7% (active) in the experiment on NCI-H460 lung; -65.5% (active) in the experiment on NCI-H522 lung. Further, the growth in the experiment with A549/ATCC NSCLC is -28.4% (active); with 786-0 renal, 12.7%; with COLO 205 colon, -76.1% (active); in the experiment with DU-145 prostate it was -14.2% (active).
As for `COc1ccc(-c2nc3ccccn3c2-c2nnc(-c3cc(OC)c(OC)c(OC)c3)o2)cc1`, the growth in the experiment on NCI-H23 lung is 72.5%; in the experiment on NCI-H226 lung, 60.3%; in the experiment on NCI-H322M lung, 57.3%; in the experiment with HOP-62 NSCLC, 37.1%; in the experiment on NCI-H460 lung it was 21.6%; in the experiment on NCI-H522 lung, 44.8%. Further, the growth is 60.9% in the experiment on A549/ATCC NSCLC, 60.3% with 786-0 renal, 53.3% in the experiment on COLO 205 colon and 66.4% in the experiment on DU-145 prostate.
Regarding `CCc1ccc2c(c1)N(CCO)C1=C(C(=O)OC1)C2c1ccccc1` (stereo not given), the growth in the experiment with NCI-H23 lung is 101%; with NCI-H226 lung, 102%; in the experiment on NCI-H322M lung it was 115%; in the experiment on HOP-62 NSCLC, 81.6%; with NCI-H460 lung, 109%; in the experiment with NCI-H522 lung, 4.79% (active). Also, the growth was 104% with A549/ATCC NSCLC, 97.1% in the experiment with 786-0 renal, 109% with COLO 205 colon and 115% with DU-145 prostate.
Turning to `Cc1nc2oc3ccccc3c(=O)c2cc1C(=O)NCc1ccccc1`, the growth was 85.9% in the experiment on NCI-H23 lung; 105% in the experiment with NCI-H226 lung; 76.2% in the experiment on NCI-H322M lung; 90.5% with HOP-62 NSCLC; 32.2% with NCI-H460 lung; 86.4% in the experiment with NCI-H522 lung. Besides, the growth with A549/ATCC NSCLC is 68.9%; in the experiment on 786-0 renal, 61.5%; in the experiment on COLO 205 colon, 39.9%; in the experiment with DU-145 prostate, 77%.
Turning to `COc1cccc(C2C3=C(COC3=O)N(CCO)c3cc(OC)ccc32)c1` (stereo not given), the growth with NCI-H23 lung is 26.3%; in the experiment with NCI-H226 lung, 0.496% (active); with NCI-H322M lung, 44%; in the experiment on HOP-62 NSCLC it was 30.3%; with NCI-H460 lung, 0.788% (active); with NCI-H522 lung, -34.8% (active). The growth in the experiment with A549/ATCC NSCLC was 18%; with 786-0 renal, 27.9%; with COLO 205 colon, -16.4% (active); with DU-145 prostate, -4.6% (active).
With `CCN(CC)CCOc1nc2ccccc2c2c1-c1ccc(OC)cc1C2=O`, the growth in the experiment with NCI-H23 lung is -29% (active); in the experiment with NCI-H226 lung it was 14%; with NCI-H322M lung, -29.3% (active); with HOP-62 NSCLC, -4.04% (active); in the experiment on NCI-H460 lung, -34.4% (active); in the experiment on NCI-H522 lung, -56.4% (active). Moreover, the growth in the experiment on A549/ATCC NSCLC is -28.5% (active); in the experiment on 786-0 renal it was 0.417% (active); in the experiment with COLO 205 colon, -57.1% (active); with DU-145 prostate, -8.05% (active).
Turning to `N#CCCN(NC(=O)OCc1ccccc1)C(=O)OCc1ccccc1`, the growth with NCI-H23 lung is 107%; in the experiment on NCI-H226 lung, 115%; with NCI-H322M lung, 109%; in the experiment with HOP-62 NSCLC, 120%; in the experiment on NCI-H460 lung, 103%; with NCI-H522 lung, 120%. Besides, the growth was 106% in the experiment with A549/ATCC NSCLC, 97.9% in the experiment on 786-0 renal, 119% in the experiment on COLO 205 colon and 109% in the experiment with DU-145 prostate.
For `CSc1nc(=O)n(Cc2ccc(F)cc2)c(=O)n1Cc1ccc(C)cc1`, the growth was 101% in the experiment with NCI-H23 lung; 101% in the experiment on NCI-H226 lung; 112% in the experiment on NCI-H322M lung; 101% in the experiment with HOP-62 NSCLC; 105% in the experiment on NCI-H460 lung; 110% in the experiment on NCI-H522 lung. The growth is 88.5% with A549/ATCC NSCLC, 100% in the experiment on 786-0 renal, 94.6% with COLO 205 colon and 107% with DU-145 prostate.
Turning to `O=[P@@]1(c2ccccc2)O[C@H](COCc2ccccc2)[C@@H](OCc2ccccc2)[C@H](OCc2ccccc2)[C@H]1O`, the growth in the experiment with NCI-H23 lung is 64.4%; in the experiment with NCI-H226 lung, 59%; in the experiment on NCI-H322M lung, 86.9%; with HOP-62 NSCLC, 7.83% (active); with NCI-H460 lung it was 74.7%; in the experiment with NCI-H522 lung, 42.2%. The growth with A549/ATCC NSCLC is 83.3%; in the experiment with 786-0 renal it was 65.3%; with COLO 205 colon, 118%; in the experiment on DU-145 prostate, 90.6%.
Take `CC(C)=CCc1cc(O)cc2c1OC(C=C(C)C)C1=C2C(=O)C2=C(C1=O)S(=O)(=O)CCN2` (stereo not given): the growth in the experiment on NCI-H23 lung is 28.6%; in the experiment with NCI-H226 lung it was 59.8%; in the experiment on NCI-H322M lung, 5.2% (active); with HOP-62 NSCLC, 35%; with NCI-H460 lung, 31.4%; with NCI-H522 lung, 7.19% (active). Further, the growth in the experiment with A549/ATCC NSCLC was 70.1%; with 786-0 renal, 80%; in the experiment on COLO 205 colon it was 43.4%; in the experiment with DU-145 prostate, 56.4%.
As for `Cc1ccc(NC(=O)CSc2nc3ccccc3c(=O)n2CCc2ccccc2)c(C(=O)O)c1`, the growth in the experiment on NCI-H23 lung is 101%; in the experiment with NCI-H226 lung, 101%; in the experiment with NCI-H322M lung it was 90.9%; in the experiment on HOP-62 NSCLC, 94.4%; with NCI-H460 lung, 110%; with NCI-H522 lung, 90.1%. The growth with A549/ATCC NSCLC is 98%; in the experiment on 786-0 renal it was 90.5%; with COLO 205 colon, 103%; with DU-145 prostate, 117%.

These data come from PubChem BioAssay (NCI).
